Shown are actives, neighbours in structure and some others; about 19% of the full set was active somewhere.
HT1080 IDH1KD tx: qHTS for induction of synthetic lethality in tumor cells producing 2HG: qHTS for the HT-1080-IDH1KD cell line | HT-1080 IDH1 knockdown viability, ATP luminescence, 48 h | Potency, µM (doses to about 46.1 µM), for inactives: at the top dose activity, negative = toxicity, most hits filed as cytotoxic | 360,000 tested, 2% active | AID 686971, 2013;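 note: potency is the fitted concentration of half-maximal effect; 0% = DMSO wells and -100% = cell-free medium wells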
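In this qHTS, HT-1080 cells depleted of IDH1 are exposed for 48 h at 37 °C to compound titrations. Toxicity is scored from CellTiter-Glo luminescence, with DMSO as full viability and medium alone as none.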
DT40 TDP1 CPT: qHTS for Inhibitors of human tyrosyl-DNA phosphodiesterase 1 (TDP1): qHTS in cells in presence of CPT; 420,000 tested, 12% active; chicken DT40 Tdp1-/-;hTDP1 cells + 20 nM CPT, ATP luminescence, 48 h; Potency, µM (series often up to 46.2 µM), inactives show at the top dose activity change, negative = growth inhibition, usual class: inhibitors; note: potency is the fitted concentration of half-maximal effect; nearly all actives have a fitted effect of over 55% in size
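Chicken DT40 Tdp1-/- cells complemented with human TDP1, 400 cells/well, exposed to compounds plus 20 nM camptothecin for at least 48 h at 37 C; viability read as ATP content by CellTiter-Glo luminescence.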
TDP1 cell noCPT: qHTS for Inhibitors of human tyrosyl-DNA phosphodiesterase 1 (TDP1): qHTS in cells in absence of CPT | DT40 Tdp1-/- hTDP1 cells, no CPT, ATP luminescence, 48 h | Potency, µM (series often up to 46.2 µM), without a hit: top-dose activity change, negative = growth inhibition, usual class: inhibitors | AID 686978, 2013 | 420,000 tested, 15% active; note: potency is the fitted concentration of half-maximal effect; nearly all actives have a fitted effect of over 55% in size
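Camptothecin absent (DMSO only). Human TDP1-complemented DT40 knockout cells, 400 cells/well, 37 °C for minimum 48 hr; ATP measured via CellTiter-Glo, 30 min dark incubation, luminescence.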
HT1080-NT tox: qHTS for induction of synthetic lethality in tumor cells producing 2HG: qHTS for the HT-1080-NT fibrosarcoma cell line. HT-1080-NT fibrosarcoma viability, CellTiter-Glo ATP luminescence, 48 h. 360,000 tested, 1.6% active. Potency, µM (titrated, usually from 46.1 µM), for inactives: at the highest dose activity, negative = less viability, usual class: cytotoxic. AID 686970, 2013;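 note: NT is the 2HG producing partner of a matched IDH1 knockdown line; potency is the fitted concentration of half-maximal effect; 0% = DMSO-treated cells and -100% = media-only wells without cells; nearly all actives have a fitted effect of over 55% in size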
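HT-1080-NT; 750 cells/well; 5% FBS RPMI; 48 h compound, 37 degrees C; CellTiter-Glo luminescence; curve fitting and curve-class assignment.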
IL1B secr inh: qHTS for Inhibitors of Inflammasome Signaling: IL-1-beta AlphaLISA Primary Screen | activity change, % at 57.5 µM | THP-1 LPS/ATP IL-1B secretion, AlphaLISA, 16 h; stronger effect = lower value | AID 743279, 2014 | 360,000 tested, 4.7% active; in the data active = activity change below about -50%; inconclusive = mostly about -30% to -49%
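THP-1 cells pretreated 1 hr with compounds (up to 57.5 uM final), then stimulated with LPS (250 ng/mL final) plus ATP (1.25 mM final); secreted IL-1B measured by AlphaLISA after 16 hr, decreased signal indicating inhibition.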
The depositor's hits bear a star; u = inconclusive; x = not tested or not shown. Unless noted, calls come from the whole dose curve; as a rule, active = well fitted curve in the direction sought with a large enough effect; inconclusive = small, poorly fitted or top-dose-only effect, or another doubt; inactive = no such curve, though single readings can be large; an effect the other way counts as inactive or inconclusive. Unless noted, % is set by controls: 0 for no effect and ±100 for the full control effect.

SMILES | HT1080 IDH1KD tx | DT40 TDP1 CPT | TDP1 cell noCPT | HT1080-NT tox | IL1B secr inh
COc1ccc(Oc2ncc3nc(-c4cccs4)c(=O)n(C)c3n2)cc1 | x | 2.2% | -2.3% | x | x
Cc1ccc(S(=O)(=O)c2nnn3c2nc(N2CCCC2)c2sccc23)cc1C | x | 3.4% | -18.7% | x | x
O=C(C1CCN(S(=O)(=O)Cc2ccccc2)CC1)N1CCN(c2ccccc2F)CC1 | x | u | -27.0% | x | x
COc1cc(OC)cc(C(=O)Nc2cccc(NC(=O)c3cc(OC)cc(OC)c3)n2)c1 | -13.2% | u | u | 2.5% | -5.1
Clc1ccc2c(c1)C(N1CCNCC1)Cc1ccccc1S2 (centres undefined) | 18.4µM* | u | 23.1µM* | u | -100.1*
Cc1ccc(S(=O)(=O)N(CC(=O)Nc2cccnc2)c2cccc([N+](=O)[O-])c2)cc1 | u | u | 11.6µM* | u | -8.3
COCc1cc(=O)[nH]c(-c2ccccc2)n1 | 5.1% | -1.4% | 19.0% | 0.4% | 5.4
CCCCN(CCCC)CC(O)COc1ccccc1Br (centres undefined) | u | u | 16.4µM* | -22.5% | u
O=C(COc1ccccc1Cl)NC(=S)N1CCc2ccccc21 | u | -23.1% | u | 11.2µM* | 36.2
CCn1c(C(=O)NC2CCC(C)CC2)cc2sccc21 (centres undefined) | 3.0% | -20.2% | u | -1.7% | -3.0
CCCCN(C)CCCNC(=O)Cn1ncc2c3ccccc3n(Cc3cc(C)ccc3C)c2c1=O | x | 2.59µM* | 2.91µM* | x | x
C/C(=N\NC(=O)Cc1ccccc1)c1cccs1 | -6.3% | -5.6% | 1.7% | 2.1% | -5.0
C=CCNC(=O)c1ccc(-c2nc3ccccc3nc2-c2ccccc2)cc1 | 4.1% | u | u | 1.9% | -11.1
COc1ccc(-c2nn(C)c3sc(C(=O)Nc4cc(OC)c(OC)c(OC)c4)cc23)cc1OC | x | 18.4µM* | 6.51µM* | x | x
Cc1cc(C)n2nc(C(=O)OCC(=O)N(C)C3CCCCC3)nc2n1 | 1.5% | 15.0% | 8.1% | 9.3% | 4.4
CC1=C(C(=O)OCC2CCCO2)C(c2coc3ccccc3c2=O)C2=C(CCCC2=O)N1 (centres undefined) | -6.1% | 7.3% | -20.8% | 0.5% | -12.1
COc1ccccc1CN1C[C@@H]2C[C@@H](c3ccc(C)c(C)c3)N3CCC[C@@]23C1=O | -20.8% | 14.6µM* | 16.4µM* | -27.6% | -17.3
COc1ccc(OC)c(/C=N/NC(=O)CCc2ccc(O)c(O)c2)c1 | -19.2% | 20.6µM* | u | -18.3% | -26.0
O=C1C(Cc2ccccc2)Nc2ncnc(N3CCc4ccccc4C3)c2N1Cc1ccccc1 (centres undefined) | -10.4% | u | 16.4µM* | -19.4% | 5.0
Cc1cc(N2CCOCC2)nc2ccc(Cl)cc12 | 4.8% | -3.7% | u | 9.0% | -1.6
CCOc1ccc(N(c2nc(-c3ccc(OC)c(OC)c3)no2)c2nc(-c3ccc(OC)c(OC)c3)no2)cc1 | x | 2.6% | 0.8% | x | x
Cc1nc(N2CCN(C(=O)c3ccco3)CC2)c2oc3ccccc3c2n1 | u | 14.6µM* | 20.6µM* | u | u
CC1CCC(NC(=O)Cn2c(=O)oc3cc(S(=O)(=O)N4CCCC4)ccc32)CC1 (centres undefined) | -6.8% | -11.8% | -20.5% | -0.9% | 11.8
O=C1C(Cl)=C(NCCc2ccccc2)C(=O)N1CCc1ccccc1 | -0.4% | -5.1% | -27.2% | -0.7% | -19.0
N#Cc1sc2nc3c(c(-c4ccco4)c2c1N)CCCC3 | -9.9% | u | 23.1µM* | -11.7% | 37.4
N=c1c(S(=O)(=O)c2ccccc2)cc2c(=O)n3ccccc3nc2n1C1CCCCC1 | u | 25.9µM* | 14.6µM* | u | u
Cc1cc(NC2CCCCC2)n2c(n1)nc1ccccc12 | 5.4% | -10.3% | u | 0.4% | 16.8

Assay outcomes (PubChem)
